Assay outcomes: PubChem BioAssay, Sanford-Burnham Center for Chemical Genomics
eIF4H FP inh – inhibitors of RNA binding by human eIF4H; Q15056; eIF4H fluorescence polarization binding assay; inhibition, % at 35 µM; hit rate 0.94% among 290,000; AID 2012;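 further: calls also rest on retests at 20 µM and on dose response follow-up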
PHOSPHO1 block – blocks human PHOSPHO1 phosphatase activity; recombinant PHOSPHO1, absorbance phosphatase assay; Q8TCT1; hit rate 1.1% among 290,000; inhibition, % at 13.3 µM; in the data active means inhibition above about 60%
MLLE-PAM2 inh – blocks PAM2 peptide binding to the PABP1 MLLE domain. hit rate 0.36% among 360,000. GST-MLLE / FITC-PAM2 fluorescence polarization. inhibition, % at 20 µM; in the data active means inhibition above about 35%, passing the limit was not always enough;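 further: plate controls were DMSO wells with GST-MLLE for no effect and wells lacking GST-MLLE protein for full effect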
APOBEC3G inh – APOBEC3G (human) deaminase inhibition; hit rate 0.28% among 330,000; recombinant A3G, ssDNA deamination FAM/TAMRA fluorescence; inhibition, % at 20 µM;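 active means inhibition of at least 40% at 20 µM, with no more than 30% in the related APOBEC3A deaminase screen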;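 further: plate controls were DMSO wells with A3G for no effect and wells lacking A3G enzyme for full effect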
A3A deaminase – inhibitors of human APOBEC3A DNA deaminase; recombinant A3A, FAM/TAMRA ssDNA deamination fluorescence; inhibition, % at 20 µM; hit rate 0.41% among 330,000; AID 493011;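 active means at least 40% inhibition at 20 µM here, with at most 30% in a related deaminase screen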;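 further: plate controls were A3A with DMSO for no effect and wells lacking A3A enzyme for full effect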
Target sequence (P31941 whole entry, looked up): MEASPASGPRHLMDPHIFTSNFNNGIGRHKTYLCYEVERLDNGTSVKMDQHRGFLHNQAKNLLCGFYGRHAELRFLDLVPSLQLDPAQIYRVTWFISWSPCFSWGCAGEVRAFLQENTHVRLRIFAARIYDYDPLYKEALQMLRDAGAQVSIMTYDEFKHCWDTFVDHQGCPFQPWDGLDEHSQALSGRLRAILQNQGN
PABP polyA inh – PABP-poly(A) binding inhibition | calls only at 35 µM | hit rate 1% among 290,000 | PABP-poly(A) RNA binding, fluorescence polarization | P11940 | AID 2014;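 further: calls also rest on retests at 20 µM and on dose response follow-up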
A3G conf – confirmation of human APOBEC3G DNA deaminase inhibitors. shares compounds with APOBEC3G inh. recombinant A3G ssDNA deaminase, UDG/FAM-TAMRA fluorescence. inhibition, % at 20 µM. hit rate 72% among 890;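 active means inhibition reaching a set limit in any replicate at 20 µM, the limit being 80% of the first screen's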
UDG ctr A3G – E. coli UDG inhibition in APOBEC3G counter-screen | 710 tested, under 10 active | inhibition, % at 20 µM | shares compounds with APOBEC3G inh | UDG counterscreen, FAM/TAMRA oligo fluorescence;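 active means compounds giving 40% or more inhibition at 20 µM in any one of the three replicates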;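 further: plate controls were DMSO wells with UDG and oligo for no effect and DMSO wells lacking both for full effect; inhibitors lower the FAM signal released by uracil excision and alkaline cleavage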
Starred values were filed as active, the others as inactive; i = inactive; / = no result shown; + = active, no number. The list is not random: actives were taken first. Their share in the collection is about 2.6%. Unless noted, how the calls were made is not given here.

SMILES | eIF4H FP inh | PHOSPHO1 block | MLLE-PAM2 inh | APOBEC3G inh | A3A deaminase | PABP polyA inh | A3G conf | UDG ctr A3G
Cc1cc(C)nc(SSc2nc(C)cc(C)n2)n1 | -8 | -44 | 34 | 57* | -4 | i | 83* | -2
CCn1c(-c2cccc(Cl)c2)n[nH]c1=S | -8 | 95* | -27 | 47* | -5 | i | 77* | -3
COc1ccc(C(=O)NC2CC(C)(C)NC(C)(C)C2)cc1S(=O)(=O)N1CCOCC1 | / | / | -2 | / | / | / | / | /
Cc1ccc(-c2n[nH]c(=S)n2/N=C\c2ccco2)cc1 | -15 | 24 | -23 | 42* | -3 | i | 76* | 6
O=S(=O)(c1cccc(-c2n[nH]c(=S)n2Cc2ccccc2)c1)N1CCOCC1 | -7 | -65 | -13 | 46* | -5 | i | 72* | -8
COc1ccc(Cl)cc1NC(=O)C1CSC(c2ccncc2)=N1 (centres undefined) | -9 | -16 | 1 | -2 | 4 | i | / | /
CCn1nnnc1NCc1c(OC)ccc2ccccc12 | -9 | 8 | 3 | -7 | 1 | i | / | /
C[C@@H](OC(=O)c1[nH]cnc1C(=O)NCc1ccc(CNC(=O)OC(C)(C)C)cc1)c1ccccc1 | / | / | -12 | -6 | -3 | / | / | /
Cc1oc2c(C)c(O)ccc2c(=O)c1N1C(=O)c2ccccc2C1=O | -8 | -14 | -7 | -4 | -1 | i | / | /
O=C(/C=C/c1ccco1)OCc1nnc(-c2ccccc2)o1 | 87 | -7 | -7 | 0 | 17 | i | / | /
CCOC(=O)c1c(NC(=O)c2ccccc2Br)sc2c1CCc1ccccc1-2 | -7 | 71* | 33 | 46* | 3 | i | 33* | -4
Cc1cc(C(=O)CSc2nnc3ccccn23)c(C)n1-c1ccccc1 | 8 | -3 | 0 | -6 | -1 | i | / | /
CCc1nnc(NC(=O)c2c(-c3ccccc3)noc2C)s1 | 2 | 49 | 6 | -12 | -3 | i | / | /
CCCCC(OC(=O)c1ccco1)C(=O)NCc1ccc(C)cc1 (centres undefined) | 4 | 27 | 17 | -16 | -1 | i | / | /
CC(NC(=O)CNC(=O)C1O[C@@H]2OC(C)(C)O[C@@H]2[C@H]2OC(C)(C)O[C@@H]12)C(=O)O (some centres undefined) | 2 | -4 | 8 | -3 | -1 | i | / | /
CC(C)Cn1c(-c2ccc(F)cc2)n[nH]c1=S | -8 | 45 | -10 | 41* | -7 | i | 82* | -6
Cc1ccc(-c2cc(C(=O)Nc3cccnc3)c3ccccc3n2)o1 | -4 | 21 | -29 | 50* | 25 | i | 36* | -5
COc1cc(N2C(=O)C=CC2=O)ccc1N1C(=O)C=CC1=O | / | / | 30 | / | / | / | / | /
CCn1c(CSCc2ccccc2)n[nH]c1=S | 6 | -84 | -21 | 41* | -3 | i | 85* | -1
CC(C)n1cc(CN2CCC(n3nccc3NC(=O)Cc3ccccc3)CC2)cn1 | 8 | -2 | 14 | 71* | 4 | i | 4 | /
CCOC(=O)CSc1nc2c(sc(=S)n2-c2ccccc2)c(=O)n1-c1ccc(OC)cc1OC | 6 | 13 | 8 | 41* | 4 | i | 28* | -4
O=C(CSc1ccccc1)Nc1nnc(COc2ccc(Cl)cc2)s1 | 15 | 78* | 17 | 44* | 7 | i | 58* | -6
COc1ccccc1NS(=O)(=O)c1cc(NC(=O)c2cccs2)ccc1N1CCCC1 | -11 | 64* | 24 | 40* | 3 | i | 63* | -2
O=C1CCCC(O)=C1N=Nc1ccc2c(c1)OCO2 | -5 | 24 | -48 | 0 | 4 | i | / | /
CCCCn1c(=O)c2ccccc2n2c(=S)[nH]nc12 | -4 | -47 | -31 | 40* | -5 | i | 71* | 1
SMILES | eIF4H FP inh | PHOSPHO1 block | MLLE-PAM2 inh | APOBEC3G inh | A3A deaminase | PABP polyA inh | A3G conf | UDG ctr A3G
CC(=O)N1CCN(Cc2nc3cc(NC(=O)COc4ccccc4)ccc3n2C)CC1 | -4 | -22 | 12 | -11 | 4 | i | / | /
Cc1ccccc1/C=N/n1c(-c2ccccn2)n[nH]c1=S | 5 | 20 | -1 | 72* | -5 | i | 98* | 1
COc1ccc(NC(=O)CN(C)C(=O)c2cccc(S(=O)(=O)Nc3ccc(OC)cc3)c2)cc1 | / | / | 4 | 49* | -2 | / | -13 | -1
CCOc1ccccc1CSc1nc2ccccc2[nH]1 | -2 | -4 | -20 | -1 | -1 | i | / | /
CCOc1ccc(NC(=O)Cn2sc3nc(C)cc(C)c3c2=O)cc1 | -10 | -102 | 14 | 80* | -1 | i | 49* | -3
COc1ccc2c(C)cc(SCC(=O)Nc3nsc(-c4ccc(C)cc4)n3)nc2c1 | 0 | -6 | 1 | -2 | -2 | i | / | /
CC(=O)C1C=CC(C)(C(=O)O)C2C=C(C)C(=O)C(C)(O)C12 (centres undefined) | / | / | -1 | / | / | / | / | /
CCC(C)c1ccc(-n2c(=O)c3ccccc3n3c(=S)[nH]nc23)cc1 (centres undefined) | 0 | -156 | -114 | 23 | -8 | i | / | /
Cc1cc(=O)oc2c3c4c(cc12)OCCN4CCC3 | 42 | -19 | -49 | -3 | -3 | i | / | /
CNC(=O)c1ccc(NC(=O)CC23CC4CC(CC(C4)C2)C3)cc1 | 3 | 19 | -17 | -5 | 3 | i | / | /
Cc1cccc2cc(COC(=O)c3ccccn3)c(=O)[nH]c12 | -8 | -12 | -6 | 40* | -15 | i | -1 | -3
COC(=O)c1cc(S(=O)(=O)N(C)c2ccc(C)c(C)c2)c[nH]1 | 11 | 23 | 3 | -2 | -1 | i | / | /
Cc1noc(C)c1S(=O)(=O)N1CCCC(C(=O)NCc2ccccn2)C1 (centres undefined) | -3 | 5 | 0 | 49* | 3 | i | 1 | /
C/C(=N\Nc1cccc2cccnc12)c1ccc(N)cc1 | 33 | -145 | 8 | 58* | 3 | i | 27 | /
CN(C)S(=O)(=O)c1ccc2c(c1)c(=O)c(C(=O)NCCCN1CCCCCC1)cn2C | 11 | -3 | -11 | 52* | 5 | i | 5 | /
Cc1ccc(C2=NN(CCC(=O)NC3CCCC3)C(=O)CC2)cc1 | / | 24 | 1 | -2 | -4 | / | / | /
O=C(NC1CC(=O)N(c2ccccc2)C1)N1CCN(C(=O)c2ccco2)CC1 (centres undefined) | / | / | -8 | 14 | 1 | / | / | /
CC[C@H](C)NC(=O)CCCCCn1c(=S)[nH]c2c([nH]c3ccc(OC)cc32)c1=O | -7 | 4 | -26 | -10 | -1 | i | / | /
Nc1ccc2nc(-c3cccc(-c4nc5ccc(N)cc5[nH]4)n3)[nH]c2c1 | 31 | 37 | 14 | 44* | 10 | i | 29* | 1
